In all, about 1,400 sequences were measured (“thermal melting temperature (Tm) of peptide-HLA complex”: median about 60, lowest 2% from about 45 on). The full list was thinned out, with the lowest values kept by preference.
B1: unnamed (peptide)
chain: QPIDNVSRNLL
B2: unnamed (peptide)
chain: KVRGISEVL
B3: unnamed (peptide)
chain: QPIPFPKEAL
B4: unnamed (peptide)
chain: KPYQGNPTF
B5: unnamed (peptide)
chain: RPHAFQVIL
B6: unnamed (peptide)
chain: LPSGDRVAVSV
B7: unnamed (peptide)
chain: AANPNRFITL
B8: unnamed (peptide)
chain: TPRSPPLGL
B9: unnamed (peptide)
chain: TPINKPPVL
B10: unnamed (peptide)
chain: APRPDRLVNRL
B11: unnamed (peptide)
chain: LPHAVSSLL
B12: unnamed (peptide)
chain: LPRKPSVPW
B13: unnamed (peptide)
chain: APRQVLDLEDL
B14: unnamed (peptide)
chain: KMLTFLML
B15: unnamed (peptide)
chain: KPQTKLLIL
B16: unnamed (peptide)
chain: LPSKEHVDVI
B17: unnamed (peptide)
chain: IPFSNPRVL
B18: unnamed (peptide)
chain: LPRPWSVPPL
B19: unnamed (peptide)
chain: VPKPPSIEEF
B20: unnamed (peptide)
chain: RPAQVSQPF
B21: unnamed (peptide)
chain: IVDSARSIL
B22: unnamed (peptide)
chain: HPRKGFPGSL
B23: unnamed (peptide)
chain: APKPGGLSL
B24: unnamed (peptide)
chain: GPMNLRAAF
B25: unnamed (peptide)
chain: MPSASRVILL
B26: unnamed (peptide)
chain: APGPPGRSML
B27: unnamed (peptide)
chain: LPQLPLAAL
B28: unnamed (peptide)
chain: HPAAFPLPV
B29: unnamed (peptide)
chain: APRTVALTAL
B30: unnamed (peptide)
chain: LPQPVPLSV
B31: unnamed (peptide)
chain: IPRPDGIEW
B32: unnamed (peptide)
chain: QPHLVNIQF
B33: unnamed (peptide)
chain: RPGWLTVSL
B34: unnamed (peptide)
chain: RPAVIGDVL
B35: unnamed (peptide)
chain: HPAGPRTVF
B36: unnamed (peptide)
chain: YPTISLHAL

These sequences were tested against HLA-B*07:02 (assay: thermal melting temperature (Tm) of peptide-HLA complex; higher = more thermostable pHLA complex). Details: C1R-B*07:02.
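Note: lysates heated 10 min at 37–73 °C, complexes pulled down with pan-HLA I antibody, peptide signal by DIA-MS relative to 37 °C, Tm where half the complex is unfolded.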

Q: How did the thermal melting temperature turn out when B1 was run?
A: 59.3 °C

Q: How did the thermal melting temperature turn out when B2 was run?
A: 60.5 °C

Q: With B3 as the sequence, how does the thermal melting temperature read?
A: 60.7 °C

Q: How did the thermal melting temperature turn out when B4 was run?
A: 57.5 °C

Q: How did the thermal melting temperature turn out when B5 was run?
A: 60.2 °C

Q: B6 was tested. Which thermal melting temperature did it give?
A: 61 °C

Q: For B7, which thermal melting temperature is on record?
A: 61.1 °C

Q: With B8 as the sequence, how does the thermal melting temperature read?
A: 62.3 °C

Q: With B9 as the sequence, how does the thermal melting temperature read?
A: 56 °C

Q: B10 was tested. Which thermal melting temperature did it give?
A: 57.3 °C

Q: Which thermal melting temperature does the source give for B11 here?
A: 62.4 °C

Q: How did the thermal melting temperature turn out when B12 was run?
A: 59.5 °C

Q: B13 was tested. Which thermal melting temperature did it give?
A: 60.9 °C

Q: For B14, which thermal melting temperature is on record?
A: 61.7 °C

Q: How did the thermal melting temperature turn out when B15 was run?
A: 60.8 °C

Q: Which thermal melting temperature does the source give for B16 here?
A: 44.8 °C

Q: B17 was tested. Which thermal melting temperature did it give?
A: 61.4 °C

Q: With B18 as the sequence, how does the thermal melting temperature read?
A: 60 °C

Q: Which thermal melting temperature does the source give for B19 here?
A: 62.3 °C

Q: For B20, which thermal melting temperature is on record?
A: 60.2 °C

Q: For B21, which thermal melting temperature is on record?
A: 57.8 °C

Q: With B22 as the sequence, how does the thermal melting temperature read?
A: 45 °C

Q: B23 was tested. Which thermal melting temperature did it give?
A: 61.7 °C

Q: Which thermal melting temperature does the source give for B24 here?
A: 62.1 °C

Q: For B25, which thermal melting temperature is on record?
A: 62.7 °C

Q: B26 was tested. Which thermal melting temperature did it give?
A: 60 °C

Q: B27 was tested. Which thermal melting temperature did it give?
A: 59 °C

Q: B28 was tested. Which thermal melting temperature did it give?
A: 57.7 °C

Q: How did the thermal melting temperature turn out when B29 was run?
A: 62.9 °C

Q: B30 was tested. Which thermal melting temperature did it give?
A: 62.6 °C

Q: With B31 as the sequence, how does the thermal melting temperature read?
A: 58.4 °C

Q: With B32 as the sequence, how does the thermal melting temperature read?
A: 41.6 °C

Q: How did the thermal melting temperature turn out when B33 was run?
A: 59.2 °C

Q: B34 was tested. Which thermal melting temperature did it give?
A: 59.3 °C

Q: B35 was tested. Which thermal melting temperature did it give?
A: 59.1 °C

Q: For B36, which thermal melting temperature is on record?
A: 59.8 °C

— the supplement of paper PMC7726561
